PubChem BioAssay (NCATS)
Several values for one entry are separate records, joined by “and”; a condition that tells them apart may be missing. Equal values may be shown once. Records with an inconclusive call do not appear. Activity calls are given as the source filed them. Unless noted, calls follow the shape of the dose curve; as a rule, active = well fitted curve in the direction sought with a large enough effect; inconclusive = small, poorly fitted or top-dose-only effect, or another doubt; inactive = no such curve, though single readings can be large; an effect the other way counts as inactive or inconclusive.

Key:
[1] = target: Glucocorticoid receptor (Homo sapiens) (UniProt P04150); experiment: GR-GFP Redistribution (AID 450;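 active = compounds whose dose series gives a full or clear partial fitted curve of increased nuclear translocation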; also: potency is read from the fitted curve at half-maximal effect); conditions: U2OS GR-GFP nuclear translocation, laser cytometry, 2 h
[2] = target: Glucocorticoid receptor (Homo sapiens) (UniProt P04150); experiment: GR-EFC Redistribution (AID 451; calls by dose curve; also: potency is read from the fitted curve at half-maximal effect); conditions: CHO-K1 GR-EFC translocation, beta-gal luminescence, 2 h
Method in brief: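 Translocation of GR-ED fusion to nuclear EA restores b-gal, read by luminescence after 1 h room-temperature detection. Engineered CHO-K1 biosensor cells, 1,000/well, exposed 2 h at 37 C to titrations up to 46 uM final.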

[3] = target: Mitogen-activated protein kinase 10 (Mus musculus) (UniProt Q61831); experiment: JNK3 AlphaScreen Assay (AID 530; active = well fitted curve in either direction with a large enough effect, not every such curve was filed as active;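 also: kinase came from lysate of stimulated human HepG2 cells; signal reports phosphorylation of biotinylated GST-cJun 1-79 at Ser73 with 10 µM ATP; % is scaled to controls: 0 for no effect and ±100 for the full control effect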); conditions: JNK3 lysate, c-Jun phosphorylation; series mostly up to 57.1 µM
Method in brief: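 Kinase buffer: 20 mM Tris-HCl pH 7.6, 10 mM MgCl2, 1 mM DTT, 0.1 mM Na3VO4, 0.01% Tween-20; ATP 10 uM. Substrate biotin-GST-cJun(1-79), enzyme from activated HepG2 lysates. Detection by Ser73 phospho-antibody AlphaScreen.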

[4] = target: 3',5'-cyclic-AMP phosphodiesterase 4B (Homo sapiens) (UniProt Q07343); experiment: qHTS Assay for Inhibitors of PDE-IV (AID 607; active = well fitted activation curve with a large enough effect in the main read-out, with a control signal flat, not every such curve was filed as active; also: % of control where 0% means no effect); conditions: HEK293 ACTOne CNG channel cells, membrane potential fluorescence; series mostly up to 22.9 µM
Method in brief: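 HEK293 ACTOne cells with CNG channel (1000/well), endogenous PDE4; membrane potential dye, compounds up to 22.9 uM final. Fluorescence Ex 535/Em 590; RO 20-1724 (100 uM final) as reference.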

[5] = qHTS Assay for Lipid Storage Modulators (AID 1519; calls by dose curve); conditions: Drosophila S3 cells, BODIPY lipid droplet/cell ratio, laser cytometry, cells loaded with oleic acid; for activity change, negative = inhibition: at 57.5 µM (top of the series)
Method in brief: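 Cells seeded at 5,000 per well were treated with compounds over a concentration series and loaded with oleic acid (400 uM, as added). Lipid droplet fluorescence (488 nm excitation, 500-530 nm channel) was read by laser-scanning cytometry and normalized to 20 uM Triacsin C.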

[6] = target: DNA dC->dU-editing enzyme APOBEC-3G (Homo sapiens) (UniProt Q9HC16); experiment: qHTS for inhibitors of Vif-A3G interactions: Validation (AID 588379); conditions: Vif-A3G protein interaction assay; series mostly up to 46.1 µM; also: 0% is about no effect
Method in brief: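 Yellow fluorescence (Ex 488, Em 500-530) of Vif-coexpressing HeLa A3G-eYFP cells, scanned by Acumen cytometer, reports blocked A3G degradation. Cells plated at 700/well overnight at 37 deg C before compound addition, then a further overnight compound incubation at 37 deg C.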

[7] = test system: Zika virus NS2B-NS3 protease; experiment: Primary screen GU AMC qHTS for Zika virus inhibitors (AID 1347154); conditions: Zika NS2B-NS3 unlinked protease, AMC fluorogenic substrate; series mostly up to 54.1 µM;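 also: 0% = no-inhibitor control and -100% = no-enzyme control; nearly all actives have a fitted effect of over 70% in size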
Method in brief: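 Fluorogenic AMC-substrate cleavage by noncovalent NS2B-NS3 protease complex (25 nM, pH 8.0 Tris buffer with Tween 20) followed for 15 minutes at room temperature (~20% conversion). Percent inhibition from ex340/em450 signal change, fitted by 4-parameter Hill equation.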

[8] = Primary qHTS for small molecule stabilizers of the endoplasmic reticulum resident proteome: Secreted ER Calcium Modulated Protein (SERCaMP) assay (AID 1508630); conditions: SH-SY5Y GLuc-SERCaMP (Gaussia luciferase released on ER calcium loss) secretion, thapsigargin, luminescence; series mostly up to 38.4 µM; also: % is scaled to controls: 0 for no effect and ±100 for the full control effect
Method in brief: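 The SH-SY5Y reporter protocol was run at 3 concentrations up to 38.3 uM (primary) or 11 concentrations (follow-up): 16 h compound, 100 nM thapsigargin for 4 h, then extracellular luciferase luminescence.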

[9] = target: Cytochrome P450 3A4 (Homo sapiens) (UniProt P08684); experiment: qHTS Assay for Activators of Cytochrome P450 3A4 (AID 885); conditions: recombinant CYP3A4, Luciferin-PPXE luminescence, 60 min; series mostly up to 57.1 µM; also: nearly all actives have a fitted effect of over 65% in size
Method in brief: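 Human CYP3A4 dealkylates Luciferin-PPXE to luciferin, which luciferase detection converts to light. Substrate was at its KM (25uM), buffer 200mM KPO4, reaction 60 min at RT.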

[10] = target: Ubiquitin carboxyl-terminal hydrolase 1 (Homo sapiens) (UniProt O94782); experiment: Inhibitors of USP1/UAF1: Pilot qHTS (AID 504865); conditions: purified USP1/UAF1, Ub-rhodamine cleavage fluorescence; series mostly up to 114 µM;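 also: rhodamine fluorescence freed from ubiquitin-rhodamine substrate followed over time; top concentration of the series differs between compounds; % is scaled to controls: 0 for no effect and ±100 for the full control effect; nearly all actives have a fitted effect of over 35% in size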
Method in brief: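 In 50mM HEPES pH 7.8 containing 0.5mM EDTA, 1mM TCEP, 0.1 mg/ml BSA and 0.01% Tween-20, 1nM USP1/UAF1 is exposed to compound for 15 min, then Ub-Rho (150nM final) is added and fluorescence is read over time.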

[11] = target: Cytochrome P450 3A4 (Homo sapiens) (UniProt P08684); experiment: qHTS Assay for Inhibitors and Substrates of Cytochrome P450 3A4 (AID 884); conditions: recombinant CYP3A4, Luciferin-PPXE luminescence; series mostly up to 57.1 µM; also: % is scaled to controls: 0 for no effect and ±100 for the full control effect; nearly all actives have a fitted effect of over 50% in size
Method in brief: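 Luminescent readout of luciferin produced by CYP3A4 (20 nM) dealkylation of Luciferin-PPXE, 25 uM (its KM). NADPH-driven reaction ran 60 min at RT after 10 min compound preincubation; data scaled to 57 uM ketoconazole as 100% inhibition.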

[12] = target: Cytochrome P450 1A2 (Homo sapiens) (UniProt P05177); experiment: p450-cyp1a2 (AID 410; calls by dose curve; also: potency is read from the fitted curve at half-maximal effect); conditions: recombinant CYP1A2, luciferin-ME demethylation, luminescence; series mostly up to 57 µM
Method in brief: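 Read-out is luminescence from luciferin produced by CYP1A2 demethylation of Luciferin-ME (100uM, at Km). Detection reagent stopped the 60 min NADPH-dependent reaction; signals were normalized to 57 uM furafylline.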

[13] = NFAT Signaling Pathway (AID 444; active = well fitted curve in either direction with a large enough effect, not every such curve was filed as active;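 also: carbachol stimulus at about its EC50 of 1 µM final; % is scaled to controls: 0 for no effect and ±100 for the full control effect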); conditions: Jurkat NFAT-bla M1, carbachol, beta-lactamase ratio, 5 h; at 17.2 µM (top of the series)
Method in brief: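 Read-out: CCF4 FRET ratio (460 nm/530 nm) after 1 h RT dye loading, used for %activity and AC50 from titration series. Cells: Jurkat NFAT-β-lactamase/M1 line, treated with compound plus 1 uM carbachol for 5 h, 37 °C.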

[14] = Stat Signaling Pathway (AID 446; active = well fitted curve in either direction with a large enough effect, not every such curve was filed as active;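 also: ME-180 cervical cancer cells given 40 pM IL-6 alongside compound; SIE-controlled beta-lactamase reporter measured as 460/530 nm FRET emission ratio; % is scaled to controls: 0 for no effect and ±100 for the full control effect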); conditions: ME-180 (cervical carcinoma) SIE beta-lactamase reporter, IL-6 stimulated, 5 h; at 17.2 µM (top of the series)
Method in brief: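 Normalization used AC90 stimulation (300 pM IL-6) and AC90 inhibition (125 nM pan-JAK inhibitor at 40 pM IL-6). The underlying signal is SIE-driven beta-lactamase in ME-180 cells after 5 h IL-6 exposure with compound.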

[15] = target: Cytochrome P450 2C19 (Homo sapiens) (UniProt P33261); experiment: qHTS Assay for Inhibitors and Substrates of Cytochrome P450 2C19 (AID 899); conditions: recombinant CYP2C19, luciferin-H EGE luminescence; series mostly up to 57.1 µM; also: potency is read from the fitted curve at half-maximal effect; nearly all actives have a fitted effect of over 60% in size
Method in brief: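 Reactions contain 5nM enzyme, 10uM Luciferin-H EGE (KM) and 50mM KPO4; compound preincubates 10 min at 37C, NADPH regeneration starts turnover for 60 min. Luminescence after detection reagent gives activity.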

[16] = measured here: cell count channel max response
[17] = measured here: lipid channel max response

Glucocorticoid receptor (Homo sapiens), sequence (P04150 whole entry, looked up, the tested form may be a part): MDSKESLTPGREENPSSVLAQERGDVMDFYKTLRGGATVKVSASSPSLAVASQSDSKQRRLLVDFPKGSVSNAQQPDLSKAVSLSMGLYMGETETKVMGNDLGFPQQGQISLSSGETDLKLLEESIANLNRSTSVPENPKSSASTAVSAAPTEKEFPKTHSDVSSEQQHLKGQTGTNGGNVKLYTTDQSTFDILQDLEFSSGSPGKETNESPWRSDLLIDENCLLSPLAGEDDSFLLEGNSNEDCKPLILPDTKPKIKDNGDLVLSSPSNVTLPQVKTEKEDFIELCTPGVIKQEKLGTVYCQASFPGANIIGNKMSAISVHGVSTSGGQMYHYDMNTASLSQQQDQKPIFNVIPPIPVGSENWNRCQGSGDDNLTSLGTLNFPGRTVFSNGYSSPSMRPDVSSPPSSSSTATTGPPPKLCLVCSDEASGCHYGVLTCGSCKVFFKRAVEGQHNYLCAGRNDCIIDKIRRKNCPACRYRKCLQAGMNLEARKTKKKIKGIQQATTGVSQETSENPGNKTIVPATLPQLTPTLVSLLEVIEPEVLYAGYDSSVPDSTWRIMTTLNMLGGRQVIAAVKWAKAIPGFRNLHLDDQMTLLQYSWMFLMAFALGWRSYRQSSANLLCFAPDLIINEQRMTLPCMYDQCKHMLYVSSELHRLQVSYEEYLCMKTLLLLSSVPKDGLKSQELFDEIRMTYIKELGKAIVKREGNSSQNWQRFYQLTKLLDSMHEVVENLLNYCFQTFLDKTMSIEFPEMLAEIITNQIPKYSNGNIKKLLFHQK
DNA dC->dU-editing enzyme APOBEC-3G (Homo sapiens), sequence (Q9HC16 whole entry, looked up): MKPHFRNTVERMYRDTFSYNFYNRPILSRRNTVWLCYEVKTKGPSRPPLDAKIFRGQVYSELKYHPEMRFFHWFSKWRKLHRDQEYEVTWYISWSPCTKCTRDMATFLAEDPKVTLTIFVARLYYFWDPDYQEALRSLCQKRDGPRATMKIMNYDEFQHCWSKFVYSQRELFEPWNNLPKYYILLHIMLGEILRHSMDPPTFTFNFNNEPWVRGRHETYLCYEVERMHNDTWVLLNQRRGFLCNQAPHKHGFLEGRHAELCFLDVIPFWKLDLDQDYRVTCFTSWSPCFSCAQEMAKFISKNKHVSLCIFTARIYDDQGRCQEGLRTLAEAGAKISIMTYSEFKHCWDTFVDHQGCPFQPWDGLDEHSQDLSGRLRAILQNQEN
Ubiquitin carboxyl-terminal hydrolase 1 (Homo sapiens), sequence (O94782 whole entry, looked up): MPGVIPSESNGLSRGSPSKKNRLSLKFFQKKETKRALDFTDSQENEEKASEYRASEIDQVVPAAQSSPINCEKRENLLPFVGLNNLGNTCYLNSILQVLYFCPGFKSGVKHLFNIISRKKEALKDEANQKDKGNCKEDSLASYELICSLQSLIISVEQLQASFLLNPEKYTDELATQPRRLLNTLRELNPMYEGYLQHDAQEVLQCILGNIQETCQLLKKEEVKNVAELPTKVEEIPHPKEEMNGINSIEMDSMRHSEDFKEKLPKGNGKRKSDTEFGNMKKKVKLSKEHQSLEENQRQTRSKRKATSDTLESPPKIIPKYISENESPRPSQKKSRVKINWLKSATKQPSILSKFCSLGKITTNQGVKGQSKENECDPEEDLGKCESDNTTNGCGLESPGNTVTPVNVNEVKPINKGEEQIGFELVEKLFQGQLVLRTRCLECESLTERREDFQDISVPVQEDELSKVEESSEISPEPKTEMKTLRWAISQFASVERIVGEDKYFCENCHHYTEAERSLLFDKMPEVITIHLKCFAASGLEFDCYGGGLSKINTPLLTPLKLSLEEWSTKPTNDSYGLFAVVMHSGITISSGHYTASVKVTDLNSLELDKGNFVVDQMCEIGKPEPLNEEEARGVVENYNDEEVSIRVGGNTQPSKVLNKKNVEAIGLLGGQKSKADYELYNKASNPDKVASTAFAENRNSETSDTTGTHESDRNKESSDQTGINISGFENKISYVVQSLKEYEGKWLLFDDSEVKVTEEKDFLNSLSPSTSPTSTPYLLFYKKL
3',5'-cyclic-AMP phosphodiesterase 4B (Homo sapiens), sequence (Q07343 whole entry, looked up): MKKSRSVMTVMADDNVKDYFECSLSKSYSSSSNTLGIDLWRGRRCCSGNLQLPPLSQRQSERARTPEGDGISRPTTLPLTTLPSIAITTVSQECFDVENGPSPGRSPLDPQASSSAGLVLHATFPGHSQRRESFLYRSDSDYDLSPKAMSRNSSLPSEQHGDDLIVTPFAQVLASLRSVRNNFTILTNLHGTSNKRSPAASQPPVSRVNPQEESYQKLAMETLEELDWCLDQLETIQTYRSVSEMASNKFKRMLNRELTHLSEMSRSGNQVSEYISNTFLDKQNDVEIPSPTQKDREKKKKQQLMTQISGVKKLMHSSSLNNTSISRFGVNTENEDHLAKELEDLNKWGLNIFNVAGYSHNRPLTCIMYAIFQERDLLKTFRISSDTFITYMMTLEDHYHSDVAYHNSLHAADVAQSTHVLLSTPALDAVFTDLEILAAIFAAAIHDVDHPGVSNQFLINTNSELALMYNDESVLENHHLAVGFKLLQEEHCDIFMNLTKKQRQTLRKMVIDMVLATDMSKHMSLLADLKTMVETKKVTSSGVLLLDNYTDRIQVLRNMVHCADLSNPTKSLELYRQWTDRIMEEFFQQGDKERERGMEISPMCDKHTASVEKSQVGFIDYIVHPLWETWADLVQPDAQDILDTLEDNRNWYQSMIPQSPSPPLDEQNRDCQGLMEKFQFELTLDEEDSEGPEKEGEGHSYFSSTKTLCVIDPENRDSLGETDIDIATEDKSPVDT
Cytochrome P450 3A4 (Homo sapiens), sequence (P08684 whole entry, looked up): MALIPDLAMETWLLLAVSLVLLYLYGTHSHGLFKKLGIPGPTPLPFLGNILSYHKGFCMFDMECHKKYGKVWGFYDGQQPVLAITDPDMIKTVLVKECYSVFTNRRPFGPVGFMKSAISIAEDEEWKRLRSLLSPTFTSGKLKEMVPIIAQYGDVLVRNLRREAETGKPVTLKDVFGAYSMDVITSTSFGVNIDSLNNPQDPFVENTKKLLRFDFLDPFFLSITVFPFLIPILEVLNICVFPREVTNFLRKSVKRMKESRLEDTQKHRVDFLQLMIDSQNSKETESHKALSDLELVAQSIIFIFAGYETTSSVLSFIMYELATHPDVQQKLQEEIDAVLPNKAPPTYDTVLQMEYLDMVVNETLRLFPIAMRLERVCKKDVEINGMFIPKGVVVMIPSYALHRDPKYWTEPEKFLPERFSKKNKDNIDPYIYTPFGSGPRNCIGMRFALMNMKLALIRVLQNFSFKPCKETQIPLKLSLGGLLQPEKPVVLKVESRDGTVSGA
Cytochrome P450 2C19 (Homo sapiens), sequence (P33261 whole entry, looked up): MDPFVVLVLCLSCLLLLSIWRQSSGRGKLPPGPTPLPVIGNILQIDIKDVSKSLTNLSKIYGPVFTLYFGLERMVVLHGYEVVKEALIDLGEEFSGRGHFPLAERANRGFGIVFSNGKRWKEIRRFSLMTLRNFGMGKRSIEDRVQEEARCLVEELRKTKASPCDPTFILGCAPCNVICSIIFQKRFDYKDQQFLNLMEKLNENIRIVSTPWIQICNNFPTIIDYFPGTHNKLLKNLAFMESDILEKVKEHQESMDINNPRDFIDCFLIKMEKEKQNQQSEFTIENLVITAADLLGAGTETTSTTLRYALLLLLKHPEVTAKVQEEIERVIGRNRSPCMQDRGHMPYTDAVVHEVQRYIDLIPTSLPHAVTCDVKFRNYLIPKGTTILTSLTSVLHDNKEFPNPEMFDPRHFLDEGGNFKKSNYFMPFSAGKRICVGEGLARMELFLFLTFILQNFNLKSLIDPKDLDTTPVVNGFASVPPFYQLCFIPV
Cytochrome P450 1A2 (Homo sapiens), sequence (P05177 whole entry, looked up): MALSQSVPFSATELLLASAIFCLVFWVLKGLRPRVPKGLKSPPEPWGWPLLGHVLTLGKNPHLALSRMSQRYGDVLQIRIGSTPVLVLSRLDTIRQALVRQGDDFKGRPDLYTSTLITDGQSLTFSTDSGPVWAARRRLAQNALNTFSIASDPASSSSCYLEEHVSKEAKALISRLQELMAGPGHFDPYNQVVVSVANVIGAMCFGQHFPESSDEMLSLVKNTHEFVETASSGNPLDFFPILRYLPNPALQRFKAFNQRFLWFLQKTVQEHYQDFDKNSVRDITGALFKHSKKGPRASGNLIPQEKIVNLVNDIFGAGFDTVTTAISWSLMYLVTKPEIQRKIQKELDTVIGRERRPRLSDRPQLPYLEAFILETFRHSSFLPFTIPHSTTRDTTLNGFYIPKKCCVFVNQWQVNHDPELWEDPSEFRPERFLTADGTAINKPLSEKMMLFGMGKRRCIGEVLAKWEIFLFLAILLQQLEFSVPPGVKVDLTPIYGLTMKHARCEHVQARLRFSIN

CC(=O)O[C@H]1C[C@H]2CC[C@@H]3[C@H]4C[C@@H]([N+]5(C)CCCCC5)[C@@H](OC(C)=O)[C@]4(C)CC[C@@H]3[C@@]2(C)C[C@@H]1[N+]1(C)CCCCC1
-19.7%: max response [5, 16]
-24.4%: max response [5, 17]
inactive: Potency [1] > 46 µM | Potency [2] > 46 µM | Potency [3] | Potency [4] | activity change, negative = inhibition [5] -5.08% | Potency [6] | Potency [7] | Potency [8]

O=C(O)CCC/C=C\C[C@@H]1CO[C@H](C(F)(F)F)O[C@@H]1c1ccccc1O
-8.58%: max response [5, 16]
inactive: Potency [1] > 46 µM | Potency [2] > 46 µM | Potency [3] | Potency [9] | activity change, negative = inhibition [5] 0.11% | Potency [10] | Potency [6] | Potency [7] | Potency [8]
-8.44%: max response [5, 17]

CC[C@@](N)(C(=O)O)c1ccc(C(=O)O)cc1
-11.5%: max response [5, 16] | max response [5, 17]
inactive: Potency [1] > 46 µM | Potency [2] > 46 µM | Potency [3] | Potency [4] | activity change, negative = inhibition [5] 2.13% | Potency [10] | Potency [6] | Potency [7] | Potency [8]

NC(N)=NCCC[C@@H](N)C(=O)O
-21.4%: max response [5, 17]
inactive: Potency [11] | activity change, negative = inhibition [5] -2.14% | Potency [10] | Potency [6] | Potency [7] | Potency [8]
-17.8%: max response [5, 16]

Cc1cc([C@](C)(N)C(=O)O)ccc1P(=O)(O)O
16.7%: max response [5, 16]
13.5%: max response [5, 17]
inactive: Potency [1] > 46 µM | Potency [2] > 46 µM | Potency [3] | Potency [4] | activity change, negative = inhibition [5] -5.09% | Potency [10] | Potency [6] | Potency [7] | Potency [8]

C[C@@H](C(=O)O)c1ccc(-c2ccccc2)c(F)c1
inactive: activity change, negative = inhibition [13] 3.63% | activity, negative = inhibition [14] 1.05% | Potency [1] > 20.6 µM and > 46 µM | Potency [2] > 20.6 µM and > 46 µM | Potency [3] | Potency [4] | Potency [10] | Potency [6] | Potency [7] | Potency [8]
active: Potency [12] 10 µM | Potency [15] 0.631 µM

O=C1CC[C@H](C(=O)O)N1
inactive: Potency [7] | Potency [8]

CSc1nc(N)c2ncn([C@H]3O[C@H](COP(=O)(O)OP(=O)(O)O)[C@@H](O)[C@@H]3O)c2n1
26.1%: max response [5, 17]
inactive: Potency [1] > 46 µM | Potency [2] > 46 µM | Potency [3] | activity change, negative = inhibition [5] 8.63% | Potency [10] | Potency [6] | Potency [7] | Potency [8]
13.1%: max response [5, 16]

CC[N+](C)(CC)CC(=O)Nc1c(C)cccc1C
-8.79%: max response [5, 17]
inactive: Potency [1] > 46 µM | Potency [2] > 46 µM | Potency [3] | Potency [4] | activity change, negative = inhibition [5] 0.67% | Potency [10] | Potency [6] | Potency [7] | Potency [8]
-9.49%: max response [5, 16]
